Reference: the supplement of paper PMC6555819

test system: PPARg DBDmut IVT, anti-PPARg (DBD mutation: PPARg1 K132A/R137A, NR concentration 270 nM); experiment: PBM binding z-score (relative to random genomic background probes); higher = stronger binding; sequences stand for … in GC…GCGATTGACAGCGTAGAATGAAGG
Outline: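 Scanned fluorescence from custom Agilent 4×180K protein-binding microarrays was regression-normalized. Binding z-scores use random background probes as reference. Ligand-free nuclear receptor dimers were incubated on the arrays for 1 h and detected with antibodies against each partner (one per run).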

Row | Sequence | PBM binding z-score
1 | CCTACTGGGCCATTCAGAGGTCAGTGATCATATG | -0.353
2 | CCTCGGAGGACAACAGGAGGTTAGAGCTGCCAGA | -1.73
3 | TGAATCAGGTTAAAGATCAGGGAACGTGGCGTCG | 0.175
4 | CGTCCATGGTCAGCAGGTCAGTGAAAGCGACGTG | -0.979
5 | GCGACTGGGGCCAAGCAGGTTACCATAAGGTTGG | -1.96
6 | CTGGAAAGGTCGGTTGAGGTGAGTATACGGATAA | 0.0614
7 | TCATATAGGTAAAGGTCAAAGTCGAACGATATGA | 1.9
8 | ACAGACAGGTGATGGAGGTAACTCAGGCTATCAT | -0.142
9 | TTACCAAGGTGAGCTGAGGACGTTGATCCAACTC | -0.329
10 | TCTAGTTGGTCAAAGGTCACACACTCGAAATGCG | 2.02
11 | ACTAGCAGGCCAAGGGTAACTCAAGATTAGTCCG | -0.439
12 | CGTCCCAGGTCAAAGGTCAGTGAAGAGATGACGG | 0.538
13 | GCGACTAGGGCAAAGCAGGTTACCATAAGGTTGG | -0.903
14 | ATCTCTAGGCAACCAAGTTCAGTGAATGCCGAAC | 0.473
15 | GCATATAGGAAATACAAGGTGAAAGTCCGATTGT | 0.353
16 | ATCTCTAGGTAACCAAGTTCAGTTAATGCCGAAC | 1.26
17 | GCGACTGGGGCAAAGCAGGGTACCATAAGGTTGG | -0.643
18 | CTACCAAGGTGAACAAGGTTGTTGATTACTATTC | 0.038
19 | CCTGCTAGGTCAATTGTCAGCTAAAGCAGCTCGC | -0.703
20 | GCTCGGAGGACAAGGTCATAGCTTTGTCCGTAGA | -1.25
21 | ACTCGGAGGAAAAAGGTCAGAGCTACGCCAGTGA | -0.672
22 | TCTCGGAGGACACGAAGGTCAGAGCGTTCCAGAG | -1.07
